# Results published in PubChem BioAssay AID1159580 (chemical genetic matrix, 2015).
# “And” between values parts separate entries of the source, which are not always exact repeats. Equal values may be shown once. About 2,000 (36%) of roughly 5,500 compounds were called active. Another 18% or so got no clear call; they are omitted. The list shows a part of the results. Values without a mark were called inactive. Cut-off read from the data, not from the text of the source: active = normalized growth mostly below about 0.91 (no sharp cut-off); inconclusive = no clear call, values can overlap the other calls; inactive = mostly above about 0.92.
# Assay: chemical genetic growth profiling, strain panel (AID 1159580);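 note: tested at 20 µM; growth read once vehicle control cultures reached saturation at 30 °C; 1 = growth at the plate median or of vehicle wells; lower values mean less growth of the strain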
# Details: growth OD
smiles,measurement,setting,value
NC(N)=NC(=O)c1nc(Cl)c(N)nc1N,normalized growth,"S. cerevisiae deletion strains, locus YKL009W, strain mrt4, stronger effect = lower value",1.03
same,normalized growth,"S. cerevisiae deletion strains, locus YKL068W, stronger effect = lower value",1
same,normalized growth,"S. cerevisiae deletion strains, locus YKL085W, strain MDH1 (second series), stronger effect = lower value",1.01
same,normalized growth,"S. cerevisiae deletion strains, locus YKL085W, strain MDH1, stronger effect = lower value",1.01
same,normalized growth,"S. cerevisiae deletion strains, locus YKL160W, strain elf1, stronger effect = lower value",1.02
same,normalized growth,"S. cerevisiae deletion strains, locus YKL190W, strain CNB1, stronger effect = lower value",0.994
same,normalized growth,"S. cerevisiae deletion strains, locus YKR001C, strain vps1, stronger effect = lower value",1.02
same,normalized growth,"S. cerevisiae deletion strains, locus YKR026C, strain gcn3, stronger effect = lower value",1.03
same,normalized growth,"S. cerevisiae deletion strains, locus YKR091W, strain srl3, stronger effect = lower value",1.03
same,normalized growth,"S. cerevisiae deletion strains, locus YLL001W, strain dnm1, stronger effect = lower value",1.02
same,normalized growth,"S. cerevisiae deletion strains, locus YLL026W, stronger effect = lower value",1.02
same,normalized growth,"S. cerevisiae deletion strains, locus YLL041C, strain sdh2, stronger effect = lower value",1
same,normalized growth,"S. cerevisiae deletion strains, locus YLR027C, strain aat2, stronger effect = lower value",1.02
same,normalized growth,"S. cerevisiae deletion strains, locus YLR039C, strain RIC1, stronger effect = lower value",1.31
same,normalized growth,"S. cerevisiae deletion strains, locus YLR058C, strain SHM2, stronger effect = lower value",1.01
same,normalized growth,"S. cerevisiae deletion strains, locus YLR102C, strain apc9, stronger effect = lower value",1
same,normalized growth,"S. cerevisiae deletion strains, locus YLR113W, strain HOG1, stronger effect = lower value",1.03
same,normalized growth,"S. cerevisiae deletion strains, locus YLR221C, strain rsa3, stronger effect = lower value",1.03
same,normalized growth,"S. cerevisiae deletion strains, locus YLR258W, strain gsy2, stronger effect = lower value",1.02
same,normalized growth,"S. cerevisiae deletion strains, locus YLR262C, strain YPT6 (second series), stronger effect = lower value",1.02
same,normalized growth,"S. cerevisiae deletion strains, locus YLR262C, strain YPT6, stronger effect = lower value",1.41 [resistant] (active)
same,normalized growth,"S. cerevisiae deletion strains, locus YLR268W, strain sec22, stronger effect = lower value",1.05
same,normalized growth,"S. cerevisiae deletion strains, locus YLR320W, strain mms22, stronger effect = lower value",1.01
same,normalized growth,"S. cerevisiae deletion strains, locus YLR330W, strain CHS5, stronger effect = lower value",1.01
same,normalized growth,"S. cerevisiae deletion strains, locus YLR342W, strain FKS1 (second series), stronger effect = lower value",0.893
same,normalized growth,"S. cerevisiae deletion strains, locus YLR342W, strain FKS1, stronger effect = lower value",1.03
same,normalized growth,"S. cerevisiae deletion strains, locus YLR357W, strain rsc2, stronger effect = lower value",1.02
same,normalized growth,"S. cerevisiae deletion strains, locus YLR370C, strain arc18, stronger effect = lower value",1.01
same,normalized growth,"S. cerevisiae deletion strains, locus YLR371W, strain rom2, stronger effect = lower value",1.03
same,normalized growth,"S. cerevisiae deletion strains, locus YLR384C, strain iki3, stronger effect = lower value",1.03
same,normalized growth,"S. cerevisiae deletion strains, locus YLR418C, strain cdc73, stronger effect = lower value",0.94
same,normalized growth,"S. cerevisiae deletion strains, locus YML016C, strain PPZ1, stronger effect = lower value",1.01
same,normalized growth,"S. cerevisiae deletion strains, locus YML032C, strain rad52, stronger effect = lower value",1.01
same,normalized growth,"S. cerevisiae deletion strains, locus YML120C, strain ndi1, stronger effect = lower value",1.01
same,normalized growth,"S. cerevisiae deletion strains, locus YML124C, strain tub3, stronger effect = lower value",1.02
same,normalized growth,"S. cerevisiae deletion strains, locus YMR058W, strain fet3, stronger effect = lower value",1.01
same,normalized growth,"S. cerevisiae deletion strains, locus YMR078C, strain ctf18, stronger effect = lower value",1.02
same,normalized growth,"S. cerevisiae deletion strains, locus YMR125W, strain sto1, stronger effect = lower value",1.02
same,normalized growth,"S. cerevisiae deletion strains, locus YMR129W, stronger effect = lower value",1
same,normalized growth,"S. cerevisiae deletion strains, locus YMR205C, strain PFK2, stronger effect = lower value",1.02
same,normalized growth,"S. cerevisiae deletion strains, locus YMR223W, strain ubp8, stronger effect = lower value",1.01
same,normalized growth,"S. cerevisiae deletion strains, locus YMR231W, strain pep5, stronger effect = lower value",1.02
same,normalized growth,"S. cerevisiae deletion strains, locus YMR307W, strain GAS1, stronger effect = lower value",1.02 and 0.992
same,normalized growth,"S. cerevisiae deletion strains, locus YNL067W, strain RPL9B, stronger effect = lower value",1
same,normalized growth,"S. cerevisiae deletion strains, locus YNL071W, strain lat1, stronger effect = lower value",1.01
same,normalized growth,"S. cerevisiae deletion strains, locus YNL128W, strain TEP1, stronger effect = lower value",0.981
same,normalized growth,"S. cerevisiae deletion strains, locus YNL153C, strain GIM3, stronger effect = lower value",1
same,normalized growth,"S. cerevisiae deletion strains, locus YNL175C, strain NOP13, stronger effect = lower value",0.994
same,normalized growth,"S. cerevisiae deletion strains, locus YNL183C, strain NPR1, stronger effect = lower value",0.948
same,normalized growth,"S. cerevisiae deletion strains, locus YNL197C, strain WHI3, stronger effect = lower value",0.992
same,normalized growth,"S. cerevisiae deletion strains, locus YNL209W, strain ssb2, stronger effect = lower value",1
same,normalized growth,"S. cerevisiae deletion strains, locus YNL224C, strain SQS1, stronger effect = lower value",1
same,normalized growth,"S. cerevisiae deletion strains, locus YNL233W, strain BNI4, stronger effect = lower value",1
same,normalized growth,"S. cerevisiae deletion strains, locus YNL248C, strain rpa49, stronger effect = lower value",1.03
same,normalized growth,"S. cerevisiae deletion strains, locus YNL250W, strain rad50, stronger effect = lower value",1.02
same,normalized growth,"S. cerevisiae deletion strains, locus YNL271C, strain bni1, stronger effect = lower value",1.03
same,normalized growth,"S. cerevisiae deletion strains, locus YNL298W, strain CLA4, stronger effect = lower value",1.02
same,normalized growth,"S. cerevisiae deletion strains, locus YNL307C, strain MCK1, stronger effect = lower value",1.01
same,normalized growth,"S. cerevisiae deletion strains, locus YNL322C, strain KRE1 (second series), stronger effect = lower value",1.02
same,normalized growth,"S. cerevisiae deletion strains, locus YNL322C, strain KRE1, stronger effect = lower value",1.01
same,normalized growth,"S. cerevisiae deletion strains, locus YNR049C, strain mso1, stronger effect = lower value",1.02
same,normalized growth,"S. cerevisiae deletion strains, locus YNR052C, strain pop2, stronger effect = lower value",1.01
same,normalized growth,"S. cerevisiae deletion strains, locus YOL006C, strain TOP1, stronger effect = lower value",0.949
same,normalized growth,"S. cerevisiae deletion strains, locus YOL012C, strain htz1",1.27
same,normalized growth,"S. cerevisiae deletion strains, locus YOL147C, strain pex11, stronger effect = lower value",1.02
same,normalized growth,"S. cerevisiae deletion strains, locus YOR001W, strain rrp6, stronger effect = lower value",1.03
same,normalized growth,"S. cerevisiae deletion strains, locus YOR061W, strain CKA2, stronger effect = lower value",1.01
same,normalized growth,"S. cerevisiae deletion strains, locus YOR069W, strain VPS5, stronger effect = lower value",1
same,normalized growth,"S. cerevisiae deletion strains, locus YOR070C, strain gyp1, stronger effect = lower value",1.01
same,normalized growth,"S. cerevisiae deletion strains, locus YOR080W, strain dia2, stronger effect = lower value",1.04
same,normalized growth,"S. cerevisiae deletion strains, locus YOR083W, strain WHI5 (second series), stronger effect = lower value",1.01
same,normalized growth,"S. cerevisiae deletion strains, locus YOR083W, strain WHI5, stronger effect = lower value",1.04
same,normalized growth,"S. cerevisiae deletion strains, locus YOR106W, strain vam3, stronger effect = lower value",0.997
same,normalized growth,"S. cerevisiae deletion strains, locus YOR136W, strain idh2, stronger effect = lower value",1.04
same,normalized growth,"S. cerevisiae deletion strains, locus YOR144C, strain elg1, stronger effect = lower value",1.01
same,normalized growth,"S. cerevisiae deletion strains, locus YOR184W, strain ser1, stronger effect = lower value",1.05
same,normalized growth,"S. cerevisiae deletion strains, locus YOR231W, strain MKK1, stronger effect = lower value",0.998
same,normalized growth,"S. cerevisiae deletion strains, locus YOR265W, strain rbl2, stronger effect = lower value",1.02
same,normalized growth,"S. cerevisiae deletion strains, locus YOR270C, strain vph1, stronger effect = lower value",1.03
same,normalized growth,"S. cerevisiae deletion strains, locus YOR290C, strain snf2, stronger effect = lower value",0.985
same,normalized growth,"S. cerevisiae deletion strains, locus YOR316C, strain cot1, stronger effect = lower value",1.01
same,normalized growth,"S. cerevisiae deletion strains, locus YPL051W, strain arl3, stronger effect = lower value",1.03
same,normalized growth,"S. cerevisiae deletion strains, locus YPL078C, strain atp4, stronger effect = lower value",1.04
same,normalized growth,"S. cerevisiae deletion strains, locus YPL106C, strain sse1, stronger effect = lower value",1
same,normalized growth,"S. cerevisiae deletion strains, locus YPL240C, strain hsp82, stronger effect = lower value",1.02
same,normalized growth,"S. cerevisiae deletion strains, locus YPL241C, strain CIN2, stronger effect = lower value",0.998 and 0.996
same,normalized growth,"S. cerevisiae deletion strains, locus YPL256C, strain CLN2, stronger effect = lower value",1.01
same,normalized growth,"S. cerevisiae deletion strains, locus YPR119W, strain clb2, stronger effect = lower value",1.01
same,normalized growth,"S. cerevisiae deletion strains, locus YPR141C, strain kar3, stronger effect = lower value",1.01
same,normalized growth,"S. cerevisiae deletion strains, locus YPR163C, strain tif3, stronger effect = lower value",1.02
same,normalized growth,"S. cerevisiae deletion strains, locus YPR167C, strain met16, stronger effect = lower value",1.02
same,normalized growth,"S. cerevisiae deletion strains, strain wtn01, stronger effect = lower value",1.01
same,normalized growth,"S. cerevisiae strains, strain wild type, stronger effect = lower value",1
